Results filed as inconclusive are left out. A call without a number means that no potency is given here. Calls of active or inactive are those of the source. Calls come from the whole dose curve; as a rule, active = well fitted inhibition curve with a large enough effect; inconclusive = small, poorly fitted or top-dose-only effect; inactive = flat fitted curve, though single readings scatter.
biological target: Glutathione peroxidase 1 (Homo sapiens) (UniProt P07203); assay: Primary qHTS Assay for Inhibitors of Recombinant Selenoprotein Glutathione Peroxidase 1 (GPX1) (AID 1845191); conditions: recombinant GPX1, GR-coupled NADPH fluorescence, 15 min; series mostly up to 48.8 µM
Sequence (P07203 whole entry, looked up): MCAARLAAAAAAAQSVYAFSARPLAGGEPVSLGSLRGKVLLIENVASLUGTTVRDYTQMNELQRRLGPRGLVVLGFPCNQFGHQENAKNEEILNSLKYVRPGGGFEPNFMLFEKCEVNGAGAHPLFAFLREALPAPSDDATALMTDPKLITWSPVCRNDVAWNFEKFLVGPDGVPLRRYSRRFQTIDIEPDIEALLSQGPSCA
Summary of the method: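 Recombinant GPX1 (10 nM final) was preincubated with compound for 30 min at room temperature, then reacted with 1 mM GSH, 0.5 mM CHP, 0.5 mM NADPH and 100 nM glutathione reductase; NADPH fluorescence (340/450 nm) was read at 0 and 15 min.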
Note: nearly all actives have a fitted effect of over 65% in size.

SMILES | Potency
COC(=O)C[C@H]1[C@]2(C)C3=C(C)[C@H](c4ccoc4)C[C@H]3O[C@@H]2[C@H](OC(C)=O)C2[C@](C)(C(=O)OC)C=CC(=O)[C@@]21C (some centres undefined) | inactive
CC1=CC(=O)[C@H]2C(C)(C)CCC[C@]2(C)[C@@]1(O)CO | inactive
CC(C)C(NC(=O)c1ccc2ccccc2n1)C(=O)NC(CC(=O)O)C(=O)COc1c(F)cccc1F (centres undefined) | inactive
O=C(O)c1cc(I)ccc1NC(=O)[C@H](Cc1ccccc1)NCc1ccccc1 | inactive
OC[C@H]1O[C@@H](OC[C@H]2O[C@@H](OC/C=C/c3ccccc3)[C@H](O)[C@@H](O)[C@@H]2O)[C@@H](O)[C@@H]1O | inactive

biological target: Phospholipid hydroperoxide glutathione peroxidase GPX4 (Homo sapiens) (UniProt P36969); assay: Primary qHTS Assay for Inhibitors of Recombinant Selenoprotein Glutathione Peroxidase 4 (GPX4) (AID 1845192); conditions: recombinant GPX4, GR-coupled NADPH fluorescence, 15 min; series mostly up to 50 µM
Sequence (P36969 whole entry, looked up): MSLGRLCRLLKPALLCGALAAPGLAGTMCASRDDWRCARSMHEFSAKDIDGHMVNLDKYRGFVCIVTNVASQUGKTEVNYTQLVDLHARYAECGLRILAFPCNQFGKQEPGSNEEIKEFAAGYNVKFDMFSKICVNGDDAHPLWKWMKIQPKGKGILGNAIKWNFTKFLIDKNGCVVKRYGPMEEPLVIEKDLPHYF
Summary of the method: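 GR-coupled readout: 100 nM GR, 1 mM GSH, 0.5 mM NADPH; NADPH fluorescence (ex 340/em 450 nm) read at t=0 and after 15 min RT. GPX4 200 nM, preincubated 30 min with compound; substrate 0.5 mM CHP.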

SMILES | Potency | outcome
Cc1cc(C)c(Nc2ccnc(Nc3ccc(C#N)cc3)n2)c(C)c1 | inactive | 
CC(C)=CCC/C(C)=C/CO[C@@H]1O[C@H](CO)[C@@H](OC(=O)/C=C/c2ccc(O)cc2)[C@H](O[C@@H]2O[C@@H](C)[C@H](O)[C@@H](O)[C@H]2O)[C@H]1O | inactive | 
CC1(C)CC2C(C1)C(C)(O)C13CC1(COC3=O)C2O (centres undefined) | inactive | 
CC1=C(C)C(=O)OC(C(C)C2CCC3C4CC=C5CC(OC6OC(COC7OC(CO)C(O)C(O)C7O)C(O)C(O)C6O)CC(O)C5(C)C4CCC23C)C1 (centres undefined) | inactive | 
O=C(c1cccc(Cl)c1F)N1CCN(Cc2cccc(Nc3nccs3)n2)CC1 | inactive | 
CC(=O)NCC(=O)N1C2CCC1c1cc(Nc3ncc(C(F)(F)F)c(NC4CCC4)n3)ccc12 (centres undefined) | inactive | 
Cc1nc(Nc2n[nH]c3c2CN(C(=O)NC(CN(C)C)c2ccccc2)C3(C)C)c2sccc2n1 (centres undefined) | inactive | 
COc1ccc([C@@H]2OC[C@H]3[C@@H]2CO[C@@H]3c2ccc(OC3OC(CO)C(O)C(O)C3O)c(OC)c2)cc1OC (some centres undefined) | inactive | 
CC1CC[C@]2(C(=O)O)CC[C@]3(C(=O)O)C(=CCC4[C@@]5(C)CC[C@H](OC6OC(C)C(O)C(OC7OC(CO)C(O)C(O)C7O)C6O)C(C)(C)C5CC[C@]43C)C2C1C (some centres undefined) | inactive | 
CC(=O)OC[C@]12[C@H](OC(C)=O)C(=O)[C@@H]3[C@@H](OC(C)=O)[C@@]14O[C@@]3(C)COC(=O)c1cccnc1[C@@H](C)[C@H](C)C(=O)O[C@@H]([C@H](O)[C@@H]2OC(C)=O)[C@]4(C)O | inactive | 
CC1=CC(=O)CC(C)(C)C1CCC(C)O[C@@H]1O[C@H](CO[C@@H]2OC[C@@H](O)[C@H](O)[C@H]2O)[C@@H](O)[C@H](O)[C@H]1O (some centres undefined) | inactive | 
CC(C)=CCC[C@](C)(O)[C@H]1CC[C@]2(C)[C@@H]1[C@H](O)CC1[C@@]3(C)CC[C@H](O)C(C)(C)[C@@H]3[C@@H](O[C@@H]3O[C@H](CO)[C@@H](O)[C@H](O)[C@H]3O[C@@H]3O[C@H](CO)[C@@H](O)[C@H](O)[C@H]3O)C[C@]12C (some centres undefined) | inactive | 
CCOc1cc(C(=O)N2CCC(N3CCN(C)CC3)CC2)ccc1Nc1ncc2c(n1)N(C1CCCC1)c1ccccc1C(=O)N2C | inactive | 
CC1(C)CCC2(C(=O)OC3OCC(O)C(O)C3O)CCC3(C)C(=CCC4C5(C)CC(O)C(OC6OC(COC7OCC(O)C(O)C7O)C(O)C(O)C6O)C(C)(C)C5CCC43C)C2C1 (centres undefined) | inactive | 
CC1=CC2C(CC1OC1OC(CO)C(O)C(O)C1O)C(C)CC(=O)C2C(C)C (centres undefined) | inactive | 
C[C@@H]1O[C@@H](O[C@H]2[C@H](O)[C@@H](O[C@@H]3O[C@H](CO)[C@@H](O)[C@H](O[C@@H]4O[C@H](CO)[C@@H](O)[C@H](O)[C@H]4O)[C@H]3O)[C@H](O[C@H]3CC[C@@]4(C)C(=CC[C@@H]5C4CC[C@@]4(C)C5C[C@@H]5OC6(CC[C@@](C)(CO[C@@H]7O[C@H](CO)[C@@H](O)[C@H](O)[C@H]7O)O6)[C@@H](C)[C@@H]54)C3)O[C@@H]2CO)[C@H](O)[C@H](O)[C@H]1OC1OC(CO)C(O)C(O)C1O (some centres undefined) |  | inactive [at 9.73 µM]
O=C(c1cc2c(cc1F)OC(c1ccc(F)cc1)(c1ccc(Cl)cc1Cl)O2)N1CCOCC1 (centres undefined) | inactive | 
CN(C)c1ccc2c(c1)OC(N)=C(C#N)C2c1cccc(C(F)(F)F)c1 (centres undefined) | inactive | 
CC(C)=CCC[C@](C)(O[C@@H]1O[C@H](CO[C@@H]2O[C@H](CO)[C@@H](O)[C@H](O)[C@H]2O)[C@@H](O)[C@H](O)[C@H]1O)C1CC[C@]2(C)[C@@H]1[C@H](O)CC1[C@@]3(C)CC[C@H](O[C@@H]4O[C@H](CO)[C@@H](O)[C@H](O)[C@H]4O[C@@H]4O[C@H](CO)[C@@H](O)[C@H](O)[C@H]4O)C(C)(C)[C@@H]3CC[C@]12C (some centres undefined) | inactive | 
